Holding throughout (experiment): NCI-60 one-dose screen, 48 h (100 = growth as untreated, 0 = no growth, -100 = all killed)
Common to all, as to conditions: 10 µM unless noted

Assay [1] relates to HCT-15 colon.
Assay [2] concerns HT29 colon.
The subject of assay [3] is SNB-19 CNS.
In assay [4] the test system is U251 CNS.
Assay [5] deals with PC-3 prostate.
The subject of assay [6] is SK-MEL-5 melanoma.
The subject of assay [7] is UACC-62 melanoma.
Assay [8] relates to LOX IMVI melanoma.
In assay [9] the test system is SK-MEL-28 melanoma.
Assay [10] concerns SK-MEL-2 melanoma.
The subject of assay [11] is EKVX NSCLC.
Assay [12] deals with SN12C renal.
For assay [13], the system named is UO-31 renal.
Assay [14] relates to TK-10 renal.
Assay [15] relates to ACHN renal.
Assay [16] deals with CAKI-1 renal.
Assay [17] relates to A498 renal.
Assay [18] deals with CCRF-CEM leukemia.
Assay [19] concerns MOLT-4 leukemia.

Compounds without any hit were thinned out: in the full panel of roughly 83,000, 20% have a hit.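 Compound tested at a single concentration for 48 hours in 96-well plates; a percent growth value below 10 was scored as active.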 Values without a mark were called inactive. Calls of active or inactive are those of the source.

As to `CC(C)(C)Nc1c(-c2cccs2)nc2ncccn12`, the growth in assay [1] is 102%; in [2], 103%; in [3] it was 95.9%; in assay [4], 104%; in [5], 95%; in [6], 93.8%. Further, the growth in assay [7] was 95.8%; in assay [8], 98.5%; in [9], 113%; in assay [10], 100%; in [11], 104%; in [12] it was 94.9%. In addition, the growth in assay [13] is 86.9%; in [14] it was 101%; in assay [15], 107%; in [16], 89.9%; in [17] it was 80.1%; in assay [18], 89.9%. For the same compound, the growth in assay [19] is 86.2%.
For `COc1cc(NC(=O)SC2=NCCS2)cc(OC)c1`, the growth in assay [1] is 105%; in assay [2] it was 103%; in [3], 90.5%; in [4] it was 97.7%; in [5], 93.6%; in assay [6], 98.1%. The growth in [7] is 88.9%; in assay [8] it was 98.3%; in assay [9] it was 98.5%; in [10] it was 106%; in [11], 113%; in assay [12] it was 91.8%. The growth in [13] is 93.6%; in [14], 126%; in [15], 102%; in assay [16], 108%; in [17], 90.3%; in [18], 99.5%. Further, in assay [19], the growth is 110%.
`CCCCNC(=O)Oc1ccc(/C(=C(\C)c2ccccc2)c2ccc(OCCN(CC)CC)cc2)cc1`: the growth was 17.7% in assay [1]; 4.17% (active) in assay [2]; 89.2% in [3]; 53.8% in assay [4]; 59.6% in [5]; 48.2% in [6]. Further, the growth was 68.3% in [7]; 74.8% in assay [8]; 75.7% in assay [9]; 92.1% in assay [10]; 80.8% in assay [11]; 83.3% in [12]. Moreover, the growth in [13] was 44.1%; in assay [14], 88.1%; in assay [15], 88%; in assay [16], 82.5%; in [17], 65.3%; in assay [18], 60.1%. Moreover, the growth in [19] is 42%.
On to `Brc1cccc(-c2cc(-c3ccc4c(c3)OCCCO4)[nH]n2)c1`, for which the growth was 29.7% [25 µM] in assay [1]; 12.7% [25 µM] in assay [2]; 72.2% [25 µM] in assay [3]; 47.4% [25 µM] in assay [4]; 55.9% [25 µM] in [5]; 39.1% [25 µM] in assay [6]. The growth is 60.2% [25 µM] in assay [7]; 43.9% [25 µM] in [8]; 76.5% [25 µM] in [9]; 46.1% [25 µM] in assay [10]; 54.7% [25 µM] in assay [11]; 62.7% [25 µM] in assay [12]. The growth in [13] was 60.1% [25 µM]; in assay [14], 71.1% [25 µM]; in [15], 75.8% [25 µM]; in [16], 39.6% [25 µM]; in assay [17], 70% [25 µM]; in assay [18] it was 57.5% [25 µM]. Moreover, the growth in assay [19] is 56.8% [25 µM].
Consider `COc1cccc(-c2nc3sccn3c2-c2ccnc(NCCCNS(=O)(=O)c3ccc(F)cc3)c2)c1`, for which the growth in [1] is 19.4%; in assay [2] it was 44.4%; in [3] it was 62.3%; in assay [4], 55.5%; in assay [5], 9.93% (active); in assay [6] it was -39.3% (active). The growth was -38.3% (active) in [7]; 23.1% in assay [8]; 52.1% in [9]; 21.2% in [10]; 36.5% in assay [11]; 29.9% in [12]. The growth is 6.81% (active) in assay [13]; 80.4% in assay [14]; 22.6% in assay [15]; 23.9% in [16]; 48.7% in [17]; 10.6% in assay [18]. In assay [19], the growth was 10.9%.
Take `C=CCn1cc(-c2nc3ccccc3s2)c2cc(-c3ccc4c5c(cccc35)C(=O)N(CCN3CCNCC3)C4=O)ccc21`: the growth is 16.1% in assay [1]; 11% in assay [2]; 90% in [3]; 95.2% in [4]; 65.2% in [5]; 99.1% in assay [6]. In addition, the growth is 93.6% in assay [7]; 77.6% in assay [8]; 107% in assay [9]; 99% in [10]; 87.8% in [11]; 76.3% in assay [12]. For the same compound, the growth in assay [13] is 80.7%; in [14], 132%; in assay [15], 67.4%; in [16] it was 74%; in [17], 98.9%; in assay [18] it was 30.2%. Also, the growth in [19] is 92.8%.
With `CC12CCC3C4(C)COC(c5ccco5)OC4CCC3(C)C1CC(C1=CCOC1=O)O2` (configuration not stated), the growth was 97.7% in assay [1]; 105% in assay [2]; 97.3% in [3]; 110% in assay [4]; 90.5% in [5]; 101% in [6]. Besides, the growth in assay [7] is 87.8%; in assay [8], 106%; in assay [9], 106%; in assay [10], 131%; in assay [11], 91.6%; in [12], 96.4%. Moreover, the growth in assay [13] is 81.5%; in [14] it was 105%; in assay [15], 102%; in [16] it was 92.4%; in [17] it was 103%; in [18], 101%. Besides, the growth in assay [19] is 97.5%.
With `O=C(c1ccccc1)c1c(/C=C/c2ccccc2)c2ccccc2[nH]c1=O`, the growth in assay [1] was 101%; in assay [2], 106%; in assay [3], 79.4%; in [4] it was 90.5%; in [5], 89.5%; in assay [6] it was 96.4%. Also, the growth in assay [7] is 70.3%; in assay [8], 105%; in assay [9], 113%; in [10] it was 92.6%; in assay [11] it was 98.2%; in assay [12], 92.7%. Further, the growth in [13] is 73.6%; in assay [14], 97.8%; in assay [15] it was 93.5%; in [16], 91.8%; in assay [17], 97.6%; in assay [18] it was 87.6%. The growth in [19] was 84.1%.

For the origin of these results see PubChem BioAssay (NCI).
